Results reported in PubChem BioAssay (EPA / NIEHS).
Active and inactive are the calls of the source. How the source made its calls: active means hit-call score of the fitted dose curve at least 0.9, where 1 is the maximum; inactive means score below 0.9.

biological target: Retinoic acid receptor alpha (Homo sapiens) (UniProt P10276); experiment: ATG_DR5_RAR_CIS: Attagene CIS-FACTORIAL HepG2 Assay for human Retinoic Acid Receptor Alpha (RARE), DR5 submotif (AID 2282934); conditions: HepG2 Attagene cis-factorial RARE DR5 reporter, mRNA; actives raise or lower the signal;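 on AC50: reporter responds to endogenous RAR alpha beta and gamma in HepG2 not RARA alone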
Experimental: ATG_CIS is a cell-based, multiplexed-readout assay that uses HepG2, a human liver cell line, with measurements taken at 24 hours after chemical dosing in a 24-well plate.ATG_DR5_RAR_CIS is one of 52 assay component(s) measured or calculated from the ATG_CIS assay. It is designed to make measurements of mRNA induction, a form of inducible reporter, as detected with fluorescence intensity signals by Reverse transcription polymerase chain reaction (RT-PCR) and Capillary electrophoresis technology.Data from the assay component ATG_DR5_RAR_CIS was analyzed into 1 assay endpoint. This assay endpoint, ATG_DR5_CIS, was analyzed with bidirectional fitting relative to DMSO as the negative control and baseline of activity. Using a type of inducible reporter, measures of mRNA for gain or loss-of-signal activity can be used to understand the reporter gene at the transcription factor-level as they relate to the gene RARA and RARB and RARG. Furthermore, this assay endpoint can be referred to as a primary readout, because this assay has produced multiple assay endpoints where this one serves a reporter gene function. To generalize the intended target to other relatable targets, this assay endpoint is annotated to the nuclear receptor intended target family, where the subfamily is non-steroidal.
Human liver HepG2 cells are transiently transfected with multiple reporter transcription units (MRTUs) in 6-well plates using FuGene 6 reagent (Roche; 3 ml FuGene/1 mg DNA). The MRTU constructs are regulated by a cis-regulating element (promoter). […] A major difference between the CIS and TRANS system is that in CIS activities of endogenous TFs are measured, whereas the TRANS assay evaluates changes in activities of exogenous, chimeric NR-Gal4 proteins. […] At the end of 24 hour incubation, total RNA was isolated using TriZol reagent (Invitrogen). The isolated RNA is then reverse-transcribed using oligo(dT) primer and Mo-MLV reverse transcriptase (Invitrogen) with DNAse I (Ambion) treatment for 30 min. The one-tenth of the produced cDNA was amplified by PCR using Taq DNA polymerase (Invitrogen) and two reporter sequence-specific primers. The PCR products were fluorescently labeled by primer extension with 6-arboxyfluorescein (6-FAM) 5'-labeled reporter sequence-specific primer (2 min at 95 C, 20 s at 68 C and 10 min at 72 C) and these products were digested with 5U of HpaI (New England Biolabs) for 2h at 37 C. The fragments were purified using Qiaquick PCR columns (Qiagen), analyzed on an ABI 3130xL genetic analyzer (Applied Biosystems) with peak positions identified by using a set of X-rhodamine (ROX)-labeled MapMarker1000 molecular weight standards (BioVentures). The raw capillary electrophoresis data was processed using Attagraph software (Attagene).

Sequence of Retinoic acid receptor alpha (Homo sapiens) (P10276 whole entry, looked up): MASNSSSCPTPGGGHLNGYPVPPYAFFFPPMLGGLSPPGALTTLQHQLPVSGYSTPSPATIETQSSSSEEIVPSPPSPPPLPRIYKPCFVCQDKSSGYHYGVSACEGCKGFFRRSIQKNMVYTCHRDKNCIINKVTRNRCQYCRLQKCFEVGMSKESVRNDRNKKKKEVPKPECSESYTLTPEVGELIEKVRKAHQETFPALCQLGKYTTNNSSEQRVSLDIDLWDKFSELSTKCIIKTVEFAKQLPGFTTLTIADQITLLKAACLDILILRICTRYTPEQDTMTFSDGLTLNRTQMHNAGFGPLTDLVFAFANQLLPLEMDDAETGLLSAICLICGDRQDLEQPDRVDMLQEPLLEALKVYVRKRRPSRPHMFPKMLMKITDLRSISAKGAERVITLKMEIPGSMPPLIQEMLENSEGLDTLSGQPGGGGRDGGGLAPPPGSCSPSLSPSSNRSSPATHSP

Row | SMILES | outcome | AC50
1 | CCCOCCOCCOCCO | inactive | 
2 | COC(=O)c1c(C)cc(O)c(C)c1O | inactive | 
3 | Clc1nc2ccccc2s1 | inactive | 
4 | CO[Si](OC)(OC)c1ccccc1 | inactive | 
5 | O=C(O)c1cc(Cl)cc([N+](=O)[O-])c1Cl | inactive | 
6 | CCCCOCCOC(=O)COc1nc(Cl)c(Cl)cc1Cl | inactive | 
7 | CCCCCCCCCCC=CC#N | inactive | 
8 | O=C1CCC(=O)N1Cl | inactive | 
9 | C(=CC=Nc1ccccc1)C=CNc1ccccc1 | inactive | 
10 | CCCCCCCCCCCCCCCCCC#N | inactive | 
11 | CCC(=O)Oc1ccc(/C(CC)=C(\CC)c2ccc(OC(=O)CC)cc2)cc1 | inactive | 
12 | CCCCCCCCCCc1ccccc1 |  | 84.7 µM (active)
13 | OCCc1ccncc1 | inactive | 
14 | C=C[Si](OC(C)=O)(OC(C)=O)OC(C)=O | inactive | 
15 | Cc1cccc(N)n1 | inactive | 
16 | C=CC=CC=CCCCCC | inactive | 
17 | COC(F)(F)C(F)(C(F)(F)F)C(F)(F)F | inactive | 
18 | CCN(CC#N)c1cccc(C)c1 | inactive | 
19 | OC1CCCC1 | inactive | 
20 | CC=CC(F)(F)C(F)(F)C(F)(F)F | inactive | 

Row | SMILES | outcome | AC50
21 | CC(C)=CCC[C@H](C)CCO | inactive | 
22 | CC1=NN(c2cc(S(=O)(=O)O)ccc2Cl)C(=O)C1N=Nc1ccccc1 (stereo not given) | inactive | 
23 | O=C1c2cccc(O)c2C(=O)c2c(O)cc(CO)cc21 | inactive | 
24 | C1=Cc2ccccc2C1 | inactive | 
25 | C=C(C)C(=O)OCCO | inactive | 
26 | O=C(O)Cc1c(Cl)ccc(Cl)c1Cl | inactive | 
27 | COC(=O)c1sccc1S(N)(=O)=O | inactive | 
28 | CCCCCCOc1cc(C)c(O)c(C)c1C | inactive | 
29 | CC(C)c1ccc2cc(C(C)C)ccc2c1 |  | 67 µM (active)
30 | CC(C)CCCCCOC(=O)CCS | inactive | 
31 | C=CCOCC(O)CCl (stereo not given) | inactive | 
32 | C=CCOc1c(Br)cc(Br)cc1Br | inactive | 
33 | CC(=O)C=CC1C(C)=CCC(C)C1(C)C (stereo not given) | inactive | 
34 | CCCCC(CC)COCC1CO1 (stereo not given) | inactive | 
35 | O=C(C(Cl)Cl)N1CCOC12CCCCC2 | inactive | 
36 | COc1ccc(-c2coc3cc(O)ccc3c2=O)cc1 | inactive | 
37 | Cn1c(=O)[nH]c2ncn(C)c2c1=O | inactive | 
38 | O=c1[nH]nc(-c2ccc([N+](=O)[O-])o2)o1 | inactive | 
39 | O=[N+]([O-])C1(Br)COCOC1 | inactive | 
40 | CCOC(F)(F)C(F)(F)C(F)(F)C(F)(F)F | inactive | 
